Pf growth 96h = P. falciparum growth inhibition at 96 hours; 320,000 tested, 6.9% active; P. falciparum luciferase reporter growth, 96 h; AID 504834; Potency, µM (highest dose often 28.7 µM), without a hit: at the highest dose activity change, negative = inhibition, usual class: inhibitors; note: potency is the fitted concentration of half-maximal effect; % is set by controls: 0 for no effect and ±100 for the full control effect
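Plates of compound plus infected erythrocytes (2% hematocrit, 0.05% parasitemia final) incubate 96 hours, 37 C, 5% CO2. Detection reagent added; reduced luminescence from the parasites' luciferase reporter flags inhibition.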
Shiga inhibitor = inhibitors of Shiga toxin in Vero cells | Vero cells, Shiga toxin protein synthesis inhibition reporter | 290,000 tested, 9.2% active | AID 2315 | inhibition, % at 38.7 µM; in the data active = inhibition mostly above about 28%, no sharp cut-off; inactive = mostly below about 43%; note: 0% is about no effect
Cycloheximide cs = affects cycloheximide protein synthesis inhibition readout, counter-screen; cell reporter, cycloheximide protein synthesis inhibition counterscreen; max response, %; 300,000 tested, 12% active; in the data active = max response mostly above about 13%, no sharp cut-off; inactive = mostly below about 14%; note: read at 38.3 µM for the half of the compounds with a filed dose; 0% is about no effect
FBPA Giardia inh = blocks Giardia fructose-bisphosphate aldolase activity. Potency, µM (highest dose often 59.6 µM), without a hit: at the highest dose activity, negative = inhibition, most hits filed as inhibitors. 290,000 tested, 0.71% active. A8B2U2. purified Giardia FBPA; note: potency is the fitted concentration of half-maximal effect; % is set by controls: 0 for no effect and ±100 for the full control effect; nearly all actives have a fitted effect of over 55% in size
Target sequence (A8B2U2 whole entry, looked up): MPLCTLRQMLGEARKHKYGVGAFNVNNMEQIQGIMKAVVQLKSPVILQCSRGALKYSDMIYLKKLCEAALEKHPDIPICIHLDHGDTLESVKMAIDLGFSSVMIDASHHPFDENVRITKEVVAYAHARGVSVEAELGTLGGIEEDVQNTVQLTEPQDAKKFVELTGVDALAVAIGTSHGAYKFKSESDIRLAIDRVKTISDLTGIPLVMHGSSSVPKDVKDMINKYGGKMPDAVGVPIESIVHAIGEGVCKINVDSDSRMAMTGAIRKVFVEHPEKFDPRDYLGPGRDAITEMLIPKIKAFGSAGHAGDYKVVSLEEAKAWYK
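40 nM FBPA preincubated 10 min at RT with compound (up to 57.5 uM final), then substrate plus GAPDH/TPI/NAD/arsenate coupling and diaphorase/resazurin added. Fluorescence read after 20 min at RT, 525/598 nm.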
Pf growth 48h = inhibits P. falciparum growth in the first generation, 48 h. Potency, µM (doses to about 28.7 µM), without a hit: at the top dose activity change, negative = inhibition, hits mostly inhibitors. AID 504832. P. falciparum luciferase growth in erythrocytes, 48 h. 310,000 tested, 5.9% active; note: potency is the fitted concentration of half-maximal effect; % is set by controls: 0 for no effect and ±100 for the full control effect
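Luciferase-expressing P. falciparum in infected erythrocytes (2% hematocrit, 0.1% parasitemia final) in RPMI 1640/0.5% Albumax were exposed to compound for 48 hours at 37 C, 5% CO2; growth read as luminescence.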
NS1 inh = inhibitors of influenza NS1 protein function | AID 2326 | Potency, µM (highest dose often 46.1 µM), inactives show at the highest dose activity, positive = more growth | 270,000 tested, 0.4% active; calls by dose curve; note: potency is the fitted concentration of half-maximal effect; actives are rising curves; nearly all actives have a fitted effect of over 50% in size
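In this qHTS, NS1 from influenza A is expressed in budding yeast, where it slows growth. Cells are switched from glucose to 2% galactose medium (pH 6.0, -URA), treated with compound, and growth recovery is read at OD600.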
The depositor's hits bear a star; i = inactive; u = inconclusive; x = not tested or not shown; [ ] = another dose, or the depositor's remark. A selection: hits, their analogues and other compounds. The true share with any hit is near 21%. Unless noted, calls come from the whole dose curve; as a rule, active = well fitted curve in the direction sought with a large enough effect; inconclusive = small, poorly fitted or top-dose-only effect, or another doubt; inactive = no such curve, though single readings can be large; an effect the other way counts as inactive or inconclusive.

SMILES	Pf growth 96h	Shiga inhibitor	Cycloheximide cs	FBPA Giardia inh	Pf growth 48h	NS1 inh
CCCNC(=O)C1CC(=O)N(c2ccc(OCc3ccc(Cl)cc3)cc2)C1 (configuration not stated)	10%	x	27*	-10%	179%	13%
COc1cc2c(cc1O)CC[n+]1cc3c(OC)c(OC)ccc3cc1-2	0.12µM*	-7	-3	u	0.41µM*	-4%
c1ccc(-c2oc3ncnc(NCCN4CCOCC4)c3c2-c2ccccc2)cc1	14%	-24	-4	-12%	u	-116%
O=C(N/N=C/c1ccc([N+](=O)[O-])o1)c1ccccc1NS(=O)(=O)c1cccs1	u	1	-3	-19%	u	-4%
C=CCNC(=O)C1CC(=O)N(c2ccc(OCc3ccc(F)cc3)cc2)C1 (configuration not stated)	12µM*	72*	47*	6%	156%	6%
Cn1nc(C(=O)NCc2ccccc2Cl)c2c1-c1ccccc1S(=O)(=O)C2	-17%	-3	-1	x	9%	-4%
Cc1scc(C(=O)N/N=C/c2ccco2)c1C	85%	53*	29*	-9%	147%	-3%
COc1ccc(Cc2nc3ccc(C(=O)N(C)CCc4cnn(C)c4)cc3o2)cc1OC	u	-3	13	4%	-19%	0%
CC[C@H](NC(C)C)[C@H](O)c1ccc(O)c2[nH]c(=O)ccc12	0.24µM*	x	x	-4%	-27%	x
Clc1ccc(CSc2nc3ccncc3[nH]2)cc1	4.7µM*	51*	51*	-17%	x	-76%
O=C(C1CCCN(c2ncnc3c2nc2n3CCCCC2)C1)N1CCCCC1 (configuration not stated)	52%	-7	15	-2%	u	-7%
O=C(O)c1cccc(NC(=O)c2cc(NC(=O)c3ccccc3)cc(NC(=O)c3ccccc3)c2)c1	8.3µM*	-11	-5	6%	40%	30%
CCOC(=O)C1CCCN(S(=O)(=O)c2ccc3c(c2)N(C(C)=O)CCO3)C1 (configuration not stated)	-2%	-6	-3	8%	10%	-7%
COc1ccc(N2CC(C(=O)NCCc3ccc(OC)c(OC)c3)CC2=O)cc1 (configuration not stated)	-4%	-13	-2	5%	2%	7%
COc1ccc(C(=O)NCC(=O)OCc2nc(N)nc(Nc3ccccc3C)n2)cc1	u	x	x	x	-29%	x
COc1ccc(N2CCN(S(=O)(=O)CCNC(=O)c3ccc(Br)o3)CC2)cc1	u	-6	8	-1%	7%	0%
CCOC(=O)c1sc2nc(C)nc(SC(C)C(=O)N(C)c3ccccc3)c2c1C (configuration not stated)	9.3µM*	x	x	x	12µM*	x
CCCCc1ccc(N=N/C(C(=O)Nc2cc(OC)c(NC(C)=O)cc2OC)=C(/C)O)cc1	4.7µM*	-9	-2	-1%	u	6%
COc1cc2c(cc1OC)-c1cc3ccc4c(c3c[n+]1CC2)OCO4	0.15µM*	-9	-1	u	1µM*	7%
Cc1c(OCC(=O)C(C)(C)C)ccc2c3c(c(=O)oc12)CCCC3	u	x	-1	13%	u	10%
Cc1scc(C(=O)N/N=C/c2ccsc2)c1C	117%	52*	84*	-13%	196%	-8%
Cc1ccc(OCC(=O)c2ccc3c(c2)CCCC3)cc1C	0%	92*	36*	-2%	72%	8%
O=C(COc1ccc2c(c1)CCC2)NCc1cccc(Cl)c1	u	-10	-2	-16%	6%	-16%
O=C(CCCC(=O)c1ccc(F)cc1)c1ccc(F)cc1	169%	107*	55*	4%	x	-6%
O=C(COC(=O)CCNS(=O)(=O)c1ccccc1)NC(=O)Cc1ccccc1	7%	x	x	x	7%	x
SMILES	Pf growth 96h	Shiga inhibitor	Cycloheximide cs	FBPA Giardia inh	Pf growth 48h	NS1 inh
O=C(COc1ccc(Br)cc1)c1ccc2c(c1)CCCC2	8.3µM*	-5	-3	0%	33%	8%
c1csc(-c2ccc(N3CCOCC3)nn2)c1	u	27	25*	0%	146%	7%
COC(=O)C1CCN(C2CC(=O)N(c3cc(C)cc(C)c3)C2=O)CC1 (configuration not stated)	30%	-6	2	1%	0%[5.75 µM]	x
COc1ccc(C(O)P(=O)(OC2CCCCC2)c2ccc(N(C)C)cc2)cc1OC (configuration not stated)	u	-8	-5	-3%	u	-7%
CCn1ncc(Br)c1C(=O)Nc1sc2c(c1C(=O)OC)CCC2	x	x	x	x	x	-2%
C/C(=N\NC(=S)Nc1ccccc1C)c1ccc(O)cc1	u	43	13*	-19%	0%	0%
COc1ccc(-n2c(=O)c(CCC(=O)N3CCN(c4ccccc4O)CC3)nc3ccccc32)cc1	8.3µM*	x	x	x	3.7µM*	x
